# PubChem BioAssay (NCI)
# The panel holds about 83,000 compounds, 20% with a hit somewhere; the sample as a whole holds those more often.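 A percent growth of 40 corresponds to 60% growth inhibition; 0 means no net growth; -100 means all cells died. Active threshold: below 10.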 Activity calls are given as the source filed them.
# System: U251 CNS
# Assay: NCI-60 one-dose screen, 48 h (100 = growth as untreated, 0 = no growth, -100 = all killed)
# Details: 10 µM unless noted
# Method: Growth inhibition of the U251 human tumor cell line is measured as a screen for anti-cancer activity. Cells are grown in 96 well plates and exposed to the test compound for 48 hours. Compounds are tested at a single concentration, which is 10^-5 M for most compounds. The reported endpoint is percent growth (GI% or GIPRCNT), where numbers from 0 - 100% represent growth inhibition, and numbers from -100% - 0 represent cell death. For example, a value of 40 represents 60% growth inhibition. A value of 0 means no net growth occurred over the course of the experiment. A value of -40 indicates 40% of cells at the beginning of the experiment died by the end of the experiment. A value of -100 means all cells are dead at the end of the experiment.
# NCI-60 Human Tumor Cell Lines Screen was performed using the standard one-dose NCI protocol, which is described in more detail at https://dtp.cancer.gov/discovery_development/nci-60/default.htm.
# Compounds with GIPRCNT values below 10 were considered active. Activity score was based on GIPRCNT using the following formula: […]
# Score is 0 for GIPRCNT values of 100 or above, 50 for GIPRCNT values of 0, and 100 for GIPRCNT values of -100.
row,SMILES,growth
1,COc1ccc2c(c1)c(-c1nc(-c3c[nH]c4ccncc34)cs1)cn2C,-91.9% (active)
2,Nc1nc(N)c(-c2ccc(Cl)c(Cl)c2)c(CBr)n1,65.4% (inactive)
3,CCC(=C(c1ccc(OCCN2CCCCC2)cc1)c1ccc(OCCN2CCCCC2)cc1)c1ccc(Cl)cc1,-82.2% (active)
4,COC(=O)c1c(C)nc(C)c2c1C(=O)C(Br)=C(NCc1ccccc1)C2=O,20.1% (inactive)
5,O=c1c2ccccc2n2cnc3ccc(Cl)c1c32,78.4% (inactive)
6,CC1=C2[C@@H](CC1)[C@]1(C)O[C@@](C(C)C)(C[C@H]1OC(=O)[C@H](C)O)[C@H]2OC(=O)/C=C/c1ccccc1,79% (inactive)
7,COC(=O)c1nc(-c2ccccc2)oc1S(=O)(=O)Cc1ccccc1,94.2% (inactive)
8,COc1c(C(=O)Nc2ccc(C)c(Br)c2)ccc2ccccc12,96.2% (inactive)
9,NC(=O)c1cccc(-n2ccc3cc(NC(=O)c4ccc(N5CCOCC5)c(C(F)(F)F)c4)ccc32)n1,44.1% (inactive)
10,COc1cc2c(cc1OC)C(C)N(S(N)(=O)=O)CC2 (stereo not given),114% (inactive)
11,COc1cc(OC)c(/C=C/C(=O)c2c(OC)cccc2OC)c(OC)c1,5.71% (active)
12,O=C(/C=C/c1ccccc1)Nc1ncc(Cc2ccccc2Cl)s1,27.2% (inactive)
13,CCOC(=O)n1cc(-c2nonc2-c2cn(C(=O)OCC)c3ccc(Br)cc23)c2ccccc21,89.8% (inactive)
14,c1csc(-c2ccc(CNc3c4ccccc4nc4ccccc34)cc2)c1,-72.7% (active)
15,CN1CCN(c2cc(Nc3cc(C4CC4)[nH]n3)nc(Nc3ccc(CC(=O)NCc4cccc(F)c4)cc3)n2)CC1,26% (inactive)
16,CN(C)CC(C)(C)C(=O)/C=C/c1ccccc1,-41.5% [25 µM] (active)
17,Cc1ccc(-c2nc(N3CCCNCC3)c3oc(-c4ccccc4)nc3n2)cc1,-85.9% (active)
18,NC(=O)C(=O)c1ccccc1NC=O,96.3% (inactive)
19,COC(=O)c1cc(N=C2NC(=O)/C(=C/C=C/c3ccccc3)S2)ccc1O,22.6% (inactive)
20,O=C(Nc1cccc(Cl)c1)Nc1cccc(Cn2c(=O)[nH]c3ccc(Oc4ncccn4)cc3c2=O)c1,31.3% (inactive)

row,SMILES,growth
1,Cc1ccc(C)n1-c1ccccc1-n1c(C)ccc1C,102% (inactive)
2,COc1ccc(OC)c(/C=N/Nc2ncnc3c2c(C)nn3C)c1,96.6% (inactive)
3,O=C1NC(=C(Cl)Cl)/C(=N\S(=O)(=O)NCc2ccccc2)N1,91% (inactive)
4,O=C1c2ccccc2-c2c1c1c(=O)[nH]c3ccccc3c1n2Cc1ccccc1,68.6% (inactive)
5,COc1ccc(Cc2cnc(NC(=O)c3cc(C)oc3C)s2)cc1,35.8% (inactive)
6,COc1ccc(C(=O)Nc2cccc(-c3cc(=O)c4c(OC)c(OC)c(OC)cc4o3)c2)cc1,72.3% (inactive)
7,Cn1ccnc1C(=O)/C=C/c1ccc(C(=O)Nc2ccc(Cl)cc2)cc1,-50.1% (active)
8,COc1c(B(O)O)cccc1-c1cc(C)c2c(ccc3[nH]ncc32)n1,87.8% (inactive)
9,CCCCNC(=O)Oc1ccc(/C(=C(/C)Cc2ccc(OC)cc2)c2ccc(OCCN3CCCC3)cc2)cc1,41.3% (inactive)
10,C=C(C)[C@@H]1CCC[C@]2(COS(=O)(=O)c3ccc(C)cc3)CC[C@]3(C)[C@@H](CC[C@@H]4[C@@]5(C)CCCNC(C)(C)[C@@H]5CC[C@]43C)[C@@H]12,-82.1% (active)
11,Nc1cc(C(=O)NC[C@H]2CN(c3ccc(N4CCC(C(=O)O)CC4)cc3)C(=O)O2)ccc1Cl,103% (inactive)
12,O=c1c2cnn(-c3ccccc3)c2n2c(CN3CCOCC3)nnc2n1-c1ccccc1,89.4% (inactive)
13,C/C(=N\O)c1ccc(Cl)cc1,103% (inactive)
14,C=CC(=O)N1CCN(c2cccc(Oc3nccc(Nc4nnc(-c5ccc(Br)cc5)s4)n3)c2)CC1,56.8% (inactive)
15,O=C(Nc1nc2ccccc2s1)c1ccc(F)cc1,99.7% (inactive)
16,CS(=O)(=O)c1ccc(-c2cnn3ccc(-c4cccc(S(=O)(=O)C5CC5)c4)nc23)cc1,68.7% (inactive)
17,COc1cc2ncnc(Nc3ccc(S(=O)(=O)Nc4cc(C)on4)cc3)c2cc1OCCCN1CCN(c2ccc(F)cc2)CC1,93.6% (inactive)
18,COc1ccc(Nc2nnc(-c3ccc(OC)c(OC)c3)o2)cc1,93% (inactive)
19,CC(=O)Oc1ccc(C)cc1C,103% (inactive)
20,O=C(OC(CO)C(=O)NC12CC3CC(CC(C3)C1)C2)c1ccc(Cl)cc1 (stereo not given),96.7% (inactive)
